The results in this text go back to ChEMBL document CHEMBL1157539, “Thousands of chemical starting points for antimalarial lead identification” (Nature, 2010).

Each structure is given as a SMILES string.

The first test concerns Plasmodium falciparum. As to the kind of experiment: GSK_TCMDC: Inhibition of Plasmodium falciparum 3D7 in whole red blood cells, using parasite LDH activity as an index of growth. Test compounds present at 2uM. Type of test: functional.
On to `Cc1nc2nc(N)nc(N)c2c(C)c1Cc1cccc(C#N)c1.Cl`, for which the Inhibition (usually the relative decrease from the control value, in per cent) is reported as 97%. In turn, `O=C(NCCN1CCOCC1)c1ccc(O)c(-c2cccc(C(F)(F)F)c2)c1` displayed an Inhibition of 95%. As for `COc1ccc(CCN(C)CCCCc2ccc(NC(=O)c3cccc4c(=O)c5cc(F)ccc5sc34)cc2)cc1OC`, the Inhibition was found to be 96%. In the case of `CC1CC(C)CN(CCCNc2ccc(C(=O)Nc3ccc(C(F)(F)F)cc3)cc2[N+](=O)[O-])C1` (stereo unspecified), the Inhibition was 100%. Compound `CCN(CC)CCN(Cc1ccc(-c2ccc(C(F)(F)F)cc2)cc1)C(=O)Cn1c(CCc2c(F)ccc(F)c2F)nc(=O)c2ccccc21.O=C(O)C(O)C(O)C(=O)O` registered an Inhibition of 98%. In the case of `Br.CC(C)Oc1ccc(CCCON2C(=N)N=C(N)NC2(C)C)cc1`, the Inhibition is 96%. Still for that read-out and setting: as for `Cc1ccc(Nc2nc(C)cc(N3CCN(CCc4ccccc4)CC3)n2)cc1`, the figure is 93%; as for `CCOc1ccc2[nH]c(C)cc(=NN=Cc3ccncc3)c2c1`, 99%; as for `COc1ccc(Nc2nc(N/N=C/c3ccc(-c4ccc([N+](=O)[O-])cc4)o3)nc(Nc3ccccc3)n2)cc1`, 100%. The compound `Cc1cccc2nc(-c3cccc(-c4cccc(NC(=O)CNC(=O)c5ccc(O)cc5)c4)c3)[nH]c12` displayed an Inhibition of 94%. On the same count and under the same terms, as for `O=C(NCCc1ccccc1)N(Cc1ccccc1-c1cccc(CNC2CCCC2)c1)C1CCN(Cc2ccccc2)CC1.O=C(O)C(F)(F)F`, the figure is 95%; as for `N#CCCN1CCN(Cc2cccc(-c3ccc(-c4nc5cc(C(F)(F)F)ccc5[nH]4)cc3)c2)CC1.O=C(O)C(F)(F)F`, 100%. The compound `CCOc1ccccc1NC(=O)C(Sc1nc(C)cc(C)c1C#N)c1ccccc1` (stereo unspecified) yielded an Inhibition of 99%. In turn, `CN(C)CCOc1cc(NC(=O)Nc2ccc(-c3ccccc3)cc2)ccc1I` had an Inhibition of 100%. Turning to `Cc1cccc(-c2nc(Nc3ccncc3)c3ccc([N+](=O)[O-])cc3n2)n1`, the Inhibition was found to be 87%. In the case of `O=C(Nc1ccc(-c2ccc(-c3nc4ccccc4[nH]3)s2)cc1)Nc1ccc(F)c(F)c1F`, the Inhibition came out at 99%.

As to `Cc1cc(NC(=O)c2cccs2)ccc1OC1CCN(Cc2ccccc2)C1.O=C(O)C(F)(F)F` (stereo unspecified), the Inhibition came out at 84%. For the compound `CC1CN(c2cnn(Cc3ccc(NC(=O)Nc4ccc(-c5ccccc5)cc4)cc3)c(=O)c2Cl)CC(C)N1.O=C(O)C(F)(F)F` (stereo unspecified), the Inhibition is listed as 100%. With `O=C(Nc1cccc(-c2cccc(-c3nc4ccccc4[nH]3)c2)c1)Nc1ccc(F)c(F)c1F`, the Inhibition is recorded as 98%.

`CCNc1cc(C(=O)NC(Cc2ccccc2)C(O)CNC2CCSCC2)cc(N2CCCC2=O)c1` (stereo unspecified): the Inhibition was found to be 99%. The compound `COc1cc2c(OC)cccc2cc1CNCCCCCCNCc1cc2cccc(OC)c2cc1OC.CS(=O)(=O)O` yielded an Inhibition of 95%. For `CN(C)Cc1cc2c(O)c(Cc3ccccc3)ccc2o1`, the Inhibition was 85%. As to `O=C(C1COc2ccccc2O1)N(CCCn1ccnc1)Cc1csc(-c2ccc(CNCc3ccccc3)cc2)n1.O=C(O)C(F)(F)F` (stereo unspecified), the Inhibition stood at 100%.

On to `Cc1cc(=NN=Cc2ccccc2Cl)c2ccccc2[nH]1`, for which the Inhibition is reported as 100%. Regarding `Fc1ccc(CNc2nc(-c3ccc(F)c(C(F)(F)F)c3)n(-c3cccc(C(F)(F)F)c3)n2)cc1`, the Inhibition is 95%. The compound `Cc1cc(N[C@@H](CC(C)C)C(=O)NCCc2ccccc2)nc(NCCc2cccs2)n1.O=C(O)C(F)(F)F` had an Inhibition of 89%.

Another test deals with Plasmodium falciparum. As to the kind of experiment: GSK_TCMDC: Inhibition of Plasmodium falciparum Dd2 in whole red blood cells, using parasite LDH activity as an index of growth. Test compounds present at 2uM. The test is classed as functional.
In turn, `COc1ccc(-c2ccc(NC(=O)c3cccc(Cl)c3)cc2)cc1CN(C)CCN(C)C.O=C(O)C(F)(F)F` returned an Inhibition of 35%. `COc1cc2c(cc1S(=O)(=O)c1ccc(NC(=O)c3cc4ccccc4s3)cc1)CCN(C)CC2` came in with an Inhibition of 88%.

The compound `CC(C)c1sc(N2CCN(C)CC2)nc1C(=O)NCCc1ccc(Br)cc1.O=C(O)C(F)(F)F` yielded an Inhibition of 60%. For the compound `O=S(=O)(Nc1cccc(CCN2CCC(N3CCCCC3)CC2)c1)c1ccc(Oc2ccccc2)nc1`, the Inhibition was found to be 0%. Take `CNC(=O)C1Cc2c([nH]c3c(C)cccc23)C2(N1)C(=O)Nc1ccc(OC(F)(F)F)cc12` (stereo unspecified): the Inhibition was 50%.

The compound `O=C(Nc1ccc2c(c1)CCN2C1CCN(Cc2cccc(F)c2F)C1)c1ccco1` (stereo unspecified) returned an Inhibition of 90%.

The compound `CC(C)n1cc(CN2CCCC(C(=O)Nc3cccc(-c4cc5ccccc5[nH]4)c3)C2)cn1` (stereo unspecified) had an Inhibition of 65%.

For `Cc1ccc2c(N/N=C/c3ccccc3[N+](=O)[O-])cc(C)nc2c1`, the Inhibition is 100%. As to `Cc1c(CNCCCNc2nc3ccncc3[nH]2)sc(Br)c1Br.Cl`, the Inhibition was found to be 1%. The compound `CN(C)c1ccc(-c2csc(C(=O)NC3CCN(CCC(C)(C)C)C3)c2)cc1.O=C(O)C(F)(F)F` (stereo unspecified) had an Inhibition of 36%. The compound `COC(=O)Nc1nc2cc3c(cc2s1)OCCO3` registered an Inhibition of 0%.

For the compound `CN(C)CCCNc1ncnc2c1[nH]c1ccc(Cl)cc12`, the Inhibition was found to be 3%. For `COc1ccc(N2CCN(c3nc(Nc4ccc(NC(C)=O)cc4)nc(N4CCCC4)n3)CC2)cc1`, the Inhibition was found to be 38%. `CC(C)CCN1CCC(Oc2ccc(NC(=O)c3cccs3)cc2Cl)CC1.O=C(O)C(F)(F)F` gave an Inhibition of 96%. On the same count and under the same terms, as for `Cc1nc2nc(N)nc(N)c2c(C)c1Cc1cccc(C#N)c1.Cl`, the figure is 1%. `O=C(NCCN1CCOCC1)c1ccc(O)c(-c2cccc(C(F)(F)F)c2)c1` displayed an Inhibition of 48%. `COc1ccc(CCN(C)CCCCc2ccc(NC(=O)c3cccc4c(=O)c5cc(F)ccc5sc34)cc2)cc1OC` came in with an Inhibition of 49%. Consider `CC1CC(C)CN(CCCNc2ccc(C(=O)Nc3ccc(C(F)(F)F)cc3)cc2[N+](=O)[O-])C1` (stereo unspecified), for which the Inhibition is reported as 99%. Same read-out and setting: the value for `CCN(CC)CCN(Cc1ccc(-c2ccc(C(F)(F)F)cc2)cc1)C(=O)Cn1c(CCc2c(F)ccc(F)c2F)nc(=O)c2ccccc21.O=C(O)C(O)C(O)C(=O)O` was 62%; that for `Br.CC(C)Oc1ccc(CCCON2C(=N)N=C(N)NC2(C)C)cc1` was 94%.

On to `Cc1ccc(Nc2nc(C)cc(N3CCN(CCc4ccccc4)CC3)n2)cc1`, for which the Inhibition was 6%. Compound `CCOc1ccc2[nH]c(C)cc(=NN=Cc3ccncc3)c2c1` came in with an Inhibition of 78%.

In turn, `COc1ccc(Nc2nc(N/N=C/c3ccc(-c4ccc([N+](=O)[O-])cc4)o3)nc(Nc3ccccc3)n2)cc1` yielded an Inhibition of 17%. With `Cc1cccc2nc(-c3cccc(-c4cccc(NC(=O)CNC(=O)c5ccc(O)cc5)c4)c3)[nH]c12`, the Inhibition is 49%. Regarding `O=C(NCCc1ccccc1)N(Cc1ccccc1-c1cccc(CNC2CCCC2)c1)C1CCN(Cc2ccccc2)CC1.O=C(O)C(F)(F)F`, the Inhibition was 87%. As for `N#CCCN1CCN(Cc2cccc(-c3ccc(-c4nc5cc(C(F)(F)F)ccc5[nH]4)cc3)c2)CC1.O=C(O)C(F)(F)F`, the Inhibition stood at 63%. The compound `CCOc1ccccc1NC(=O)C(Sc1nc(C)cc(C)c1C#N)c1ccccc1` (stereo unspecified) displayed an Inhibition of 98%.

In the case of `CN(C)CCOc1cc(NC(=O)Nc2ccc(-c3ccccc3)cc2)ccc1I`, the Inhibition is 45%. Still for that read-out and setting: as for `Cc1cccc(-c2nc(Nc3ccncc3)c3ccc([N+](=O)[O-])cc3n2)n1`, the figure is 13%; as for `O=C(Nc1ccc(-c2ccc(-c3nc4ccccc4[nH]3)s2)cc1)Nc1ccc(F)c(F)c1F`, 97%. In turn, `Cc1cc(NC(=O)c2cccs2)ccc1OC1CCN(Cc2ccccc2)C1.O=C(O)C(F)(F)F` (stereo unspecified) yielded an Inhibition of 87%. `CC1CN(c2cnn(Cc3ccc(NC(=O)Nc4ccc(-c5ccccc5)cc4)cc3)c(=O)c2Cl)CC(C)N1.O=C(O)C(F)(F)F` (stereo unspecified) returned an Inhibition of 46%. `O=C(Nc1cccc(-c2cccc(-c3nc4ccccc4[nH]3)c2)c1)Nc1ccc(F)c(F)c1F` returned an Inhibition of 95%. The same measure, in the same setting: as for `CCNc1cc(C(=O)NC(Cc2ccccc2)C(O)CNC2CCSCC2)cc(N2CCCC2=O)c1` (stereo unspecified), the figure is 98%. Consider `COc1cc2c(OC)cccc2cc1CNCCCCCCNCc1cc2cccc(OC)c2cc1OC.CS(=O)(=O)O`, for which the Inhibition amounted to 7%. Same read-out and setting: as for `CN(C)Cc1cc2c(O)c(Cc3ccccc3)ccc2o1`, the figure is 69%; as for `O=C(C1COc2ccccc2O1)N(CCCn1ccnc1)Cc1csc(-c2ccc(CNCc3ccccc3)cc2)n1.O=C(O)C(F)(F)F` (stereo unspecified), 18%. As to `Cc1cc(=NN=Cc2ccccc2Cl)c2ccccc2[nH]1`, the Inhibition was 30%.

For `Fc1ccc(CNc2nc(-c3ccc(F)c(C(F)(F)F)c3)n(-c3cccc(C(F)(F)F)c3)n2)cc1`, the Inhibition came out at 80%. On the same count and under the same terms, as for `Cc1cc(N[C@@H](CC(C)C)C(=O)NCCc2ccccc2)nc(NCCc2cccs2)n1.O=C(O)C(F)(F)F`, the figure is 16%.
